Assay outcomes from PubChem BioAssay.
ATXN2 expr inh = ATXN2 expression inhibition | HEK-293 ATXN2-luciferase reporter, luminescence, 24 h | Potency, µM (top dose mostly 57 µM), usual class: inhibitors | hit rate 0.72% among 360,000 | AID 1745845; further: nearly all actives have a fitted effect of over 55% in size
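qHTS (up to 57 uM final) was run with 24 h compound exposure of reporter cells at 37 °C. Each well was multiplexed: SteadyGlo luminescence measured ATXN2-luciferase expression after a fluorogenic Gly-Phe-AFC viability readout (25 uM final).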
HT1080 IDH1KD tx = toxicity to HT-1080 IDH1 knockdown cells (counter line). HT-1080 IDH1 knockdown viability, ATP luminescence, 48 h. Potency, µM (highest dose often 46.1 µM), most hits filed as cytotoxic. hit rate 2% among 360,000
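IDH1KD HT-1080 cells, 750/well, RPMI + 5% FBS; compound pinned after 2 h settling; 48 h, 37 °C; CellTiter-Glo luminescence; % activity normalised to DMSO and no-cell wells; curves fitted, classed by r2 and efficacy.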
ATXN viability = viability counter-screen for ATXN expression inhibitors | S2 cells (HEK-293 line with an ATXN2-luciferase reporter) viability, CellTiter-Fluor protease fluorescence, 24 h | Potency, µM (highest dose often 56.7 µM), actives largely listed as cytotoxic | hit rate 0.49% among 400,000; further: nearly all actives have a fitted effect of over 40% in size
HepG2 viability = HepG2 cytotoxicity, counter-screen for TGF-b inhibitors | Potency, µM (doses to about 46.1 µM), usual class: cytotoxic | hit rate 0.76% among 410,000 | HepG2 CAGA-GFP viability, ATP luminescence, 18 h
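CellTiter-Glo luminescence gave cytotoxicity after 18 hours at 37 degrees C. The cells were HepG2 CAGA-GFP in 1% FBS DMEM, stimulated with 500 pg/mL TGF-beta after compound addition. %Activity was normalised to no-cell wells (complete cell-killing) and DMSO (no toxicity), and curves were fitted and classified.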
TGFb inhibitor = blocks TGF-b signaling. HepG2 CAGA-GFP TGF-b/SMAD3 reporter, GFP fluorescence, 18 h; TGF-beta stimulated, 500 pg/mL final. Potency, µM (titrated, usually from 46.1 µM), most hits filed as inhibitors. hit rate 1.2% among 410,000; further: nearly all actives have a fitted effect of over 65% in size
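First, reporter cells (HEPG2 CAGA-GFP) rested 2 h at 37 degrees C. Next, compounds were pinned in and TGF-beta added to 500 pg/mL final. After 18 h, GFP was imaged per cell and summed per well.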
HT1080NT lethal = kills 2HG-producing HT-1080-NT fibrosarcoma cells | hit rate 1.6% among 360,000 | AID 686970 | HT-1080-NT fibrosarcoma viability, CellTiter-Glo ATP luminescence, 48 h | Potency, µM (highest dose often 46.1 µM), hits mostly cytotoxic;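 further: NT is the 2HG producing partner of a matched IDH1 knockdown line; nearly all actives have a fitted effect of over 55% in size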
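A 48-hour cytotoxicity screen used HT-1080-NT cells plated 2 hours before compound delivery. ATP-based CellTiter-Glo luminescence measured viability, normalized to DMSO and no-cell controls.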
Numbers stand for hits; – = inactive; ? = inconclusive; · = not tested or not shown; [ ] = another dose, or the depositor's remark. The list is not random: actives were taken first. Their share in the collection is about 3.9%. The call rests on the fitted dose curve; in most records, active means well fitted curve in the direction sought with a large enough effect; inconclusive means small, poorly fitted or top-dose-only effect, or another doubt; inactive means no such curve, though single readings can be large; an effect the other way counts as inactive or inconclusive.

SMILES	ATXN2 expr inh	HT1080 IDH1KD tx	ATXN viability	HepG2 viability	TGFb inhibitor	HT1080NT lethal
CC(O)(c1cccc(F)c1)c1nc(-c2csc3ccccc23)cs1 (stereo not given)	–	?	?	–	13µM	?
COc1ccccc1CNc1nc(NCCOc2ccccc2)c2sccc2n1	?	?	?	–	?	?
COc1ccc(CCN2C(=O)CSC2c2ccc(OC)c(OC)c2)cc1OC (stereo not given)	–	–	–	–	–	–
Cn1cc([N+](=O)[O-])c(C(=O)Nc2ccc(Br)cn2)n1	–	7.1µM	–	–	?	11µM
Cc1cc(C)cc(-n2ncc3c2CCCC3NC(=O)c2ccccc2N2CCOCC2)c1 (stereo not given)	–	16.4µM	?	–	?	?
N/C(Cc1ccccc1)=N\OC(=O)c1cccc2ccccc12	–[11.3 µM]	20.6µM	?	–	–	?
Cc1ccc(-c2nnc3n2N=C(c2ccc(Br)cc2)CS3)cc1	–	–	–	–	–	–
O=C(NC(=S)Nc1ccc(CN2CCCCC2)cc1)c1cccc(OCc2ccccc2)c1	·	21µM	–	–	?	?
COc1cc(NC(=O)c2cnc(N)o2)cc(C(=O)Nc2cccc(C(F)(F)F)c2)c1	?	–	20µM	–	?	–
Cc1ccc(-c2cc3c(nn2)-c2ccccc2C3=O)cc1	3.55µM	?	–	–	?	?
CCN(CC)C(=O)CSc1nc(-c2ccccc2F)nc2c1Cc1c(CO)cnc(C)c1O2	–	·	–	–	–	·
C#CCN(Cc1ccc(OC)cc1)S(=O)(=O)C=C	·	·	·	–	–	·
Cc1cccc(NC(=O)c2nc(S(C)(=O)=O)ncc2Cl)c1	?	·	?	20µM	7.94µM	·
Fc1cccc(CCN2CCNC[C@H]2Cc2cccc3ccccc23)c1	–	–	?	15.8µM	15.8µM	–
CCCCCN1C=CC(=C2C(=O)c3ccccc3C2=O)C=C1	·	9.2µM	–	–	–	23µM
C=CCn1c(=S)[nH]c2nc3c(cc2c1=O)CCCC3	–	8.9µM	–	–	–	8.9µM
O=C(CCl)NC(Cc1ccccc1)C(=O)OCC(=O)c1ccc(-c2ccccc2)cc1 (stereo not given)	–	?	15µM	–	?	–
CC(C)C(N)c1csc(NC(=O)Nc2cccc(Cl)c2)n1 (stereo not given)	?	?	?	–	?	23.1µM
C(=NN1CCCCCC1)c1cccc2ccccc12	–	–	–	–	–	–
N/C(Cc1ccc([N+](=O)[O-])cc1)=N\OC(=O)C(c1ccccc1)c1ccccc1	?	?	·	–	–	17.8µM
CCOc1ccc(NS(=O)(=O)c2ccc(OCC)c3ncccc23)cc1	–	10µM	–	–	–	11.2µM
CCn1cc2nc(SCc3cccc(C(F)(F)F)c3)n(Cc3ccc(C)cc3)c(=O)c2n1	–	·	–	–	?	·
O=S(=O)(c1ccccc1C(F)(F)F)N1CCN(c2nc(-c3cccs3)nc3ccccc23)CC1	·	·	·	–	–	·
O=C(NCCCN1CCCCC1)c1[nH]c2ccccc2c1Sc1ccc(Cl)cc1	?	·	·	13µM	?	·
COc1ccc(OC)c(-c2csc(NC(=O)Cn3[nH]c(=O)c4ccccc4c3=O)n2)c1	–	21µM	?	–	–	?
CC(=O)Nc1ccc(-c2ccnc3c2CC(C(=O)Nc2cccc(Oc4ccccc4)c2)O3)cc1 (stereo not given)	?	15µM	?	–	–	?
O=C(COc1ccccc1C(=O)Nc1ccccc1)NCCCCc1ccccc1	·	–	·	·	·	–
C[C@]12C=CC(=O)N[C@@H]1CC[C@H]1[C@H]3CC[C@@H](C(=O)Nc4cc(C(F)(F)F)ccc4C(F)(F)F)[C@@]3(C)CC[C@@H]12	–	·	·	·	·	·
COc1cc(C)c(CN2CCOc3ccc(C(O)c4cccnc4)cc3C2)cc1C (stereo not given)	·	·	–	·	·	·
